# Source: paper PMC4336329 (PLoS ONE, 2015)
# Hit rate of the full screen: of about 310,000 compounds, about 14,000 (4.5%) showed an effect of 50% or more. Effects have a minus sign here. Many of the other results were omitted from the sample, so strong results are more common in it than they were.
# Biological target: human ether-à-go-go-related gene (hERG) potassium channel (human, UniProt Q12809)
# Assay: primary screen, population patch clamp on CHO cells stably expressing hERG; higher = less effect of the substance
# 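Further: peak tail current of the secondary pulse compared with the same well before compound.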
# Sequence of human ether-à-go-go-related gene (hERG) potassium channel (Q12809 whole entry, looked up): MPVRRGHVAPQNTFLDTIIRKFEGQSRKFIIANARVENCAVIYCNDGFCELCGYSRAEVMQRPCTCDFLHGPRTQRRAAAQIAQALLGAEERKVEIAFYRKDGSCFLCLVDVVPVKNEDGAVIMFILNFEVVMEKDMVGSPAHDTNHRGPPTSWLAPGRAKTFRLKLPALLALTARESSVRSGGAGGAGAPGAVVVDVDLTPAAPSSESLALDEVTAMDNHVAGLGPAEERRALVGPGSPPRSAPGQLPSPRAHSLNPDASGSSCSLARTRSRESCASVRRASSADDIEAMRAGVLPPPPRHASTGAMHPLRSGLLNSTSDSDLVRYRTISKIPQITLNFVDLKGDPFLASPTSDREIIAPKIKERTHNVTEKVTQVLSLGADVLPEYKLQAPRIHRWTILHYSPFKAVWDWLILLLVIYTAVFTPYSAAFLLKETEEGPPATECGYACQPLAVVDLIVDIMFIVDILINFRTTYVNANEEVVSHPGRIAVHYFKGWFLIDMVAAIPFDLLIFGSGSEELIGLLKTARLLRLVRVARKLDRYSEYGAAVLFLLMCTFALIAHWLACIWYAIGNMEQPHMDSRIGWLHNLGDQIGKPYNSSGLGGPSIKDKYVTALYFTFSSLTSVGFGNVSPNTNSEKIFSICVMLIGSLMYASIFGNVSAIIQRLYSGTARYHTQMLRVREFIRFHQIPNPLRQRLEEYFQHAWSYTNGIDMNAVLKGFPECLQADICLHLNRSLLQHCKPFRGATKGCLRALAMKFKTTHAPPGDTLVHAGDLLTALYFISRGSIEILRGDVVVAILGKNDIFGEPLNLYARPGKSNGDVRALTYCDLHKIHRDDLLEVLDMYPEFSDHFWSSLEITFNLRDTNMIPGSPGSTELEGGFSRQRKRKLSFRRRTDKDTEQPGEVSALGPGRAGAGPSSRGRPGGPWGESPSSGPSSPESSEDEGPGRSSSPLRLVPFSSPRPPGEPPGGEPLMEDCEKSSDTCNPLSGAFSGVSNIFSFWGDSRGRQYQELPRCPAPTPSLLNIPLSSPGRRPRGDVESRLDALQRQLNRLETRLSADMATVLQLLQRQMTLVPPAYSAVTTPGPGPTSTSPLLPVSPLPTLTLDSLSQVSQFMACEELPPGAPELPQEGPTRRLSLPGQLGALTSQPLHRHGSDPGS
row,Structure (SMILES),"hERG current change (%, negative = inhibition) at 10uM"
1,CSc1nc2ccccc2n1Cc1cccc([N+](=O)[O-])c1,-44.8%
2,NC(=O)CC(NC(=O)c1ccccc1)c1ccc(N2CCN(c3ccccc3)CC2)c([N+](=O)[O-])c1 (centres unmarked),1.33%
3,O=C1CCCC2=C1C(c1ccncc1)Nc1ccccc1N2 (centres unmarked),10.2%
4,COc1ccccc1CCNC(=O)CSc1nc(-c2ccco2)cc(C(F)(F)F)n1,27.1%
5,CCc1ccc(-n2cc(-c3ccc(F)cc3)[n+]3c2SCCC3)cc1.[Br-],-71.7%
6,Fc1ccccc1-c1nc(N2CCCCC2)c2ccccc2n1,-1.61%
7,COc1ccc(C(=O)N2CCC(O)(c3ccc(Cl)cc3)CC2)cc1OC,-51.9%
8,OCCCc1nc2n(n1)C(c1cccs1)C=C(c1ccccc1)N2 (centres unmarked),-38.5%
9,N#Cc1ccc(C23CC4(C2)[C@H](CN(CC2CCCCC2)[C@@H]4c2ccccc2)C3c2ccccc2)cc1 (some centres unmarked),-13.6%
10,CCCn1c(NCc2cc(OC)ccc2OC)nc2ccccc21,-51.3%
11,COc1ccc(-c2ccc(Nc3ccc(S(=O)(=O)N4CCCC4)cc3)nn2)cc1OC,6.55%
12,CCN1C(C(=O)Nc2cc(C)on2)=C(O)c2ccccc2S1(=O)=O,24.7%
13,FC(F)Oc1ccc(-n2cc(-c3ccccc3)[n+]3c2CCCCC3)cc1.[Br-],-55.6%
14,CC(=O)N1N=C(c2ccc3nccnc3c2)CC1c1ccccc1 (centres unmarked),-34.9%
15,COc1ccc(Nc2cc(C(=O)NCCCN3CCN(C)CC3)c3ccccc3n2)cc1,2.72%
16,COc1ccc(-c2cc(C(F)(F)F)nc(N3CCOCC3)n2)cc1,18.9%
17,Oc1ccc(-c2nc3ccccn3c2NCc2ccc3c(c2)OCO3)cc1,-45.8%
18,COc1ccc(OC)c2nc(-c3cccnc3)ccc12,10.2%
19,COc1ccc(/C=C(\C#N)C(=O)OCC(=O)Nc2ccc(C(C)(C)C)cc2)cc1,0.425%
20,CCN1CCCC1CNS(=O)(=O)c1ccc(F)c(Cl)c1 (centres unmarked),9.12%
21,COc1ccc2c(C)c(C)c(=O)oc2c1OC,3.4%
22,CC(=O)Nc1ccc(S(=O)(=O)N[C@@H](C)C(=O)N2CCN(C/C=C/c3ccccc3)CC2)cc1,-31.8%

row,Structure (SMILES),"hERG current change (%, negative = inhibition) at 10uM"
1,O=C(O)Cn1c(=O)n(Cc2ccccc2)c2ccccc21,23.4%
2,O=[N+]([O-])c1cccc(C(=NCc2ccccc2)NO)c1,15.9%
3,CC(C)C(=O)NNC(=O)c1c(O)c2ccccc2[nH]c1=O,10.3%
4,COc1ccc(NC(=O)CNC(=O)C2CCCCC2)cc1,18.1%
5,CCCCc1ccc(-n2c(Cc3cccs3)n[nH]c2=S)cc1,-56.3%
6,COc1ccc(-n2c3c(cc(C(=O)NCc4ccco4)c2=O)C(=O)CC(C)(C)C3)cc1,-56.6%
7,CCOc1ncccc1C(=O)OCC(=O)c1ccccc1Br,0.975%
8,Cc1ccc(Cn2cc(S(=O)(=O)c3ccc(C(C)C)cc3)c(=O)c3cc4c(cc32)OCO4)cc1,-8.58%
9,COc1cc(OC)cc(C(=O)O/N=C(\N)c2ccccn2)c1,7.21%
10,COc1cc(NC(=O)c2ccccc2)c(OC)cc1NC(=O)CN1C(=O)NC2(CCCCC2)C1=O,-70.3%
11,COc1ccc2[nH]c(=O)c(CN(CCCN(C)C)C(=O)Nc3ccccc3)cc2c1,-29.2%
12,O=C(/C=C/c1ccccc1Cl)N(Cc1cccs1)C1CCS(=O)(=O)C1 (centres unmarked),-31.5%
13,CCOc1ccc(-n2c(=O)[nH]cc(C(=O)N3CCCc4ccccc43)c2=O)cc1,-9.75%
14,Cl.OC(COc1ccc(Br)cc1)CN1CCC(Cc2ccccc2)CC1 (centres unmarked),-85.9%
15,O=C(/C=C/c1ccccc1)NC(=S)NNC(=O)Cc1cccs1,22.5%
16,CN1CCN(C(=O)c2cc3ccccc3[nH]2)CC1,-3.26%
17,CC(/C=C/c1ccco1)=N\NC(=O)c1cc(C)[nH]n1,5.55%
18,O=C(CN1CCOCC1)Nc1c(C(=O)C2CC2)oc2ccccc12,-6.8%
19,Cc1ccc(S(=O)(=O)N(C)c2ccc(OC(=O)CN3C(=O)NC4(CCCC4)C3=O)cc2)cc1,-14.4%
20,CC(C)OC(=O)/C(C#N)=C\c1cccnc1,26.3%
21,COc1cccc(CN2CCN(Cc3ccc(O)c(OC)c3)CC2CCO)c1 (centres unmarked),-5.76%
22,COc1ccc(Nc2cc(C(=O)NCCCN3CCN(C)CC3)c3ccccc3n2)cc1OC,1.49%
